Drawing on PubChem BioAssay (NCI), this text covers growth for 10 compounds.

About 83,000 compounds went through this panel and 20% of them were active in at least one assay; those are over-represented in the sample as a whole.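 Interpretation: 100, growth as untreated; towards 0, rising growth inhibition; 0, no net growth; 0 to -100, cell death. Compounds scoring below 10 were considered active.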 Values without a mark were called inactive. Active and inactive are the calls of the source.

Among the test systems are SR leukemia; RPMI-8226 leukemia; OVCAR-8 ovarian; OVCAR-5 ovarian; OVCAR-4 ovarian; SK-OV-3 ovarian; IGROV1 ovarian; HS 578T breast; NCI/ADR-RES ovarian; T-47D breast; BT-549 breast; SW-620 colon; MCF7 breast; HCT-116 colon; HCC-2998 colon; KM12 colon; MDA-MB-435 melanoma.
Holding throughout (experiment): NCI-60 one-dose screen, 48 h (100 = growth as untreated, 0 = no growth, -100 = all killed)
What all share (conditions): 10 µM unless noted

As for `CC(C)C(/C=C/c1[nH]ncc1-c1cc(Cl)ccc1O)N1CCOCC1` (stereo not given), the growth with SR leukemia is 87.9%; with RPMI-8226 leukemia, 94.5%; with OVCAR-8 ovarian it was 91.9%; in the test with OVCAR-5 ovarian it was 99.4%; in the test on OVCAR-4 ovarian, 94.3%; with SK-OV-3 ovarian, 92.8%. Also, the growth in the test with IGROV1 ovarian was 88.6%; in the test on HS 578T breast, 83.8%; in the test with NCI/ADR-RES ovarian, 88.1%; in the test on T-47D breast, 94.9%; in the test with BT-549 breast it was 90%; in the test on SW-620 colon, 98.4%. Besides, the growth in the test on MCF7 breast is 76.8%; in the test with HCT-116 colon, 89.3%; in the test on HCC-2998 colon, 104%; in the test on KM12 colon, 99.6%.
In the case of `CC(=O)N1N=C(c2cc3ccccc3oc2=O)CC1c1cn(-c2ccccc2)nc1-c1ccc(C)cc1` (stereo not given), the growth in the test with SR leukemia was 101%; in the test with RPMI-8226 leukemia it was 102%; with OVCAR-8 ovarian it was 97.3%; in the test with OVCAR-5 ovarian, 94.1%; in the test on OVCAR-4 ovarian it was 94.4%; with SK-OV-3 ovarian, 95.2%. Further, the growth with IGROV1 ovarian is 108%; in the test on HS 578T breast it was 93.7%; in the test on NCI/ADR-RES ovarian it was 96.1%; in the test with BT-549 breast, 117%; in the test on MDA-MB-435 melanoma it was 102%; with SW-620 colon, 98.8%. In addition, the growth in the test with MCF7 breast is 90.8%; with HCT-116 colon, 92.1%; in the test on HCC-2998 colon, 106%; in the test with KM12 colon, 98.6%.
For `O=C(CCCCCC/C=C\c1csc(Br)n1)NO`, the growth in the test with SR leukemia was 50.6%; in the test on RPMI-8226 leukemia, 53.9%; in the test on OVCAR-8 ovarian it was 76%; in the test with OVCAR-5 ovarian, 80.1%; in the test with OVCAR-4 ovarian, 87.5%; with SK-OV-3 ovarian it was 95.1%. Besides, the growth in the test on IGROV1 ovarian is 81.9%; in the test with HS 578T breast, 87.1%; with NCI/ADR-RES ovarian, 64.6%; with T-47D breast it was 76.3%; in the test with BT-549 breast it was 103%; with SW-620 colon it was 78.2%. For the same compound, the growth with MCF7 breast is 73.1%; in the test with HCT-116 colon, 52.5%; with HCC-2998 colon, 98.5%; in the test on KM12 colon, 91.7%.
For `Cc1ncn(-c2ccc(/C=N/Nc3ccnc4cc(Cl)ccc34)cc2)c1C`, the growth was -21.3% (active) in the test with SR leukemia; -27.2% (active) with RPMI-8226 leukemia; -57.5% (active) in the test with OVCAR-8 ovarian; 102% in the test on OVCAR-5 ovarian; -68.3% (active) in the test with OVCAR-4 ovarian; 102% in the test with SK-OV-3 ovarian. Further, the growth in the test with IGROV1 ovarian is 61.7%; in the test with HS 578T breast, -16.1% (active); with NCI/ADR-RES ovarian, 8.02% (active); in the test with BT-549 breast, -93.7% (active); in the test with MDA-MB-435 melanoma, -80.2% (active); in the test with SW-620 colon, -60.4% (active). Also, the growth in the test on MCF7 breast is -69.1% (active); in the test with HCT-116 colon it was -83.6% (active); in the test on HCC-2998 colon, -44.5% (active); with KM12 colon, -25.8% (active).
Regarding `CCCc1[nH]c(-c2cc(N)ccc2Cl)c2c1C(=O)CCCC2`, the growth in the test on SR leukemia was 85.8%; in the test with RPMI-8226 leukemia, 89.7%; in the test with OVCAR-8 ovarian, 96.4%; in the test on OVCAR-5 ovarian, 94.7%; in the test with OVCAR-4 ovarian, 95.9%; with SK-OV-3 ovarian, 103%. Moreover, the growth in the test on IGROV1 ovarian is 91.6%; in the test on HS 578T breast, 89.9%; with NCI/ADR-RES ovarian, 95.2%; in the test with BT-549 breast, 111%; with MDA-MB-435 melanoma, 99.5%; with SW-620 colon, 105%. For the same compound, the growth in the test with MCF7 breast was 87.1%; in the test with HCT-116 colon, 95.2%; with HCC-2998 colon it was 101%; in the test with KM12 colon, 93.7%.
For `CCc1cc2c(cc1Cl)nc1c(=O)[nH]c(=O)nc-1n2CCOCC(C)(C)C`, the growth in the test with SR leukemia is 35.8%; in the test with RPMI-8226 leukemia it was 68.5%; in the test with OVCAR-8 ovarian, 72.2%; in the test with OVCAR-5 ovarian, 119%; in the test with OVCAR-4 ovarian, 52.5%; in the test with SK-OV-3 ovarian, 110%. Besides, the growth in the test with IGROV1 ovarian was 60.3%; in the test with HS 578T breast, 101%; in the test with NCI/ADR-RES ovarian, 79.2%; in the test on BT-549 breast it was 95%; in the test with MDA-MB-435 melanoma it was 33.5%; in the test with SW-620 colon it was 89.5%. Moreover, the growth was 58.2% with MCF7 breast, 73.3% in the test with HCT-116 colon, 84.1% in the test with HCC-2998 colon and 76.5% in the test with KM12 colon.
For the compound `CSc1ccc(/C(=N/N=C(N)N)c2ccc(Cl)cc2)cc1`, the growth in the test on SR leukemia was -15.7% (active); in the test with RPMI-8226 leukemia it was 6.98% (active); with OVCAR-8 ovarian, -18.4% (active); in the test on OVCAR-5 ovarian it was 11.4%; in the test with OVCAR-4 ovarian, 57%; in the test with SK-OV-3 ovarian, 24.7%. The growth in the test on IGROV1 ovarian was 4.76% (active); with HS 578T breast, 4% (active); in the test with NCI/ADR-RES ovarian, -3.46% (active); in the test with T-47D breast, 50.5%; with BT-549 breast, -37.3% (active); in the test on SW-620 colon, 2.54% (active). In addition, the growth with MCF7 breast was 0.167% (active); with HCT-116 colon, -27.7% (active); in the test on HCC-2998 colon, -68.2% (active); in the test with KM12 colon, 5.79% (active).
In the case of `NS(=O)(=O)c1ccc(CCn2c(-c3ccc(C(=O)O)cc3)nc(-c3ccccc3)c2-c2ccccc2)cc1`, the growth in the test on SR leukemia was 99.7%; in the test with RPMI-8226 leukemia, 100%; with OVCAR-8 ovarian, 111%; in the test with OVCAR-5 ovarian, 103%; with OVCAR-4 ovarian it was 99.4%; in the test with SK-OV-3 ovarian, 111%. Further, the growth with IGROV1 ovarian was 108%; with HS 578T breast, 101%; in the test on T-47D breast it was 104%; with BT-549 breast, 104%; in the test with MDA-MB-435 melanoma, 98.8%; with SW-620 colon it was 98.6%. The growth was 93.6% with MCF7 breast, 101% in the test with HCT-116 colon, 108% with HCC-2998 colon and 107% in the test on KM12 colon.
`Cn1cc(-c2nn3cc(-c4ccncc4)nc3s2)c2cc(F)ccc21`: the growth in the test on SR leukemia is 1.87% (active); in the test on RPMI-8226 leukemia, 55.3%; in the test with OVCAR-8 ovarian, 58.6%; with OVCAR-5 ovarian, 100%; with OVCAR-4 ovarian, 72.8%; with SK-OV-3 ovarian, 92.7%. The growth in the test on IGROV1 ovarian is 64.9%; in the test with HS 578T breast it was 86.7%; with T-47D breast it was 41.4%; with BT-549 breast, 64.6%; in the test on MDA-MB-435 melanoma, 83.2%; in the test with SW-620 colon, 68.9%. Further, the growth in the test on MCF7 breast is 18.2%; in the test on HCT-116 colon, 45.7%; in the test on HCC-2998 colon, 91.4%; in the test with KM12 colon, 81.8%.
Regarding `COc1ccc(/C(=N\NC(N)=S)c2ccc(Cl)cc2)cc1OC`, the growth in the test on SR leukemia was 29.3%; with RPMI-8226 leukemia, 45.6%; in the test on OVCAR-8 ovarian it was 37.8%; in the test on OVCAR-5 ovarian, 51.2%; in the test with OVCAR-4 ovarian, 60.6%; in the test on SK-OV-3 ovarian, 18.3%. The growth was 30.3% in the test on IGROV1 ovarian; 3.4% (active) with HS 578T breast; 7.07% (active) in the test with NCI/ADR-RES ovarian; 14.2% in the test on BT-549 breast; -35.1% (active) in the test with MDA-MB-435 melanoma; 15.9% with SW-620 colon. Also, the growth was 14.4% in the test on MCF7 breast, 14.9% with HCT-116 colon, 52.6% in the test with HCC-2998 colon and 19.4% with KM12 colon.
